Some test systems named below: SK-MEL-2 melanoma; EKVX NSCLC; SN12C renal; UO-31 renal; TK-10 renal; ACHN renal; CAKI-1 renal; A498 renal; HL-60(TB) leukemia; CCRF-CEM leukemia.
What all share (test): NCI-60 one-dose screen, 48 h (100 = growth as untreated, 0 = no growth, -100 = all killed)
Conditions in all cases: 10 µM unless noted

Structures are written as SMILES. The panel holds about 83,000 compounds, 20% with a hit somewhere; the sample as a whole holds those more often.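 Results are percent growth after 48 hours of single-concentration exposure. 100 means growth as in untreated cells, lower positive values show inhibition; negative values down to -100 show cell death.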 Values without a mark were called inactive. Activity calls are given as the source filed them. Rule for the calls: active = growth percent below 10; inactive = the rest.

The record followed here is PubChem BioAssay (NCI).

In the case of `C=CC1CN2CCC1CC2C(O)c1ccnc2ccccc12` (stereo not given), the growth in the test with SK-MEL-2 melanoma was -4.22% (active); in the test with EKVX NSCLC it was 145%; in the test with SN12C renal it was 109%; in the test on UO-31 renal, 67%; in the test on TK-10 renal, 142%; in the test with ACHN renal it was 109%. The growth with CAKI-1 renal was 144%; with A498 renal, 125%; with HL-60(TB) leukemia it was 225%; with CCRF-CEM leukemia, 304%.

As for `COc1ccc(O)c2c(=O)c3c(OC)cc4c(c3oc12)[C@@H]1C=CO[C@@H]1O4`, the growth with SK-MEL-2 melanoma is 6.45% (active); in the test with EKVX NSCLC it was 6.71% (active); in the test on SN12C renal, 73.1%; in the test on UO-31 renal, 51.9%; with TK-10 renal, 36.8%; in the test with ACHN renal, 5.59% (active). The growth in the test with CAKI-1 renal was 35.9%; in the test with A498 renal, 87%; in the test with HL-60(TB) leukemia, 65.8%; in the test with CCRF-CEM leukemia, 92.6%.

Consider `Cc1cc[c-]cc1.Fc1c[c-]c(-c2ccccn2)c(F)c1.[Pt+2].c1ccc([PH+](c2ccccc2)c2ccccn2)cc1`, for which the growth was 71.8% with SK-MEL-2 melanoma; 65.3% in the test on EKVX NSCLC; 52.1% with SN12C renal; 58.4% in the test with UO-31 renal; 75.9% in the test with TK-10 renal; 69% in the test on ACHN renal. Moreover, the growth is 54.7% in the test with CAKI-1 renal, 82.7% in the test on A498 renal, 38.2% with HL-60(TB) leukemia and 19.9% in the test on CCRF-CEM leukemia.

As for `Cc1ccc(P(=O)(O)O)cc1`, the growth in the test with SK-MEL-2 melanoma is 109%; with EKVX NSCLC it was 100%; with SN12C renal, 97.7%; in the test with UO-31 renal, 96.6%; with TK-10 renal, 102%; with ACHN renal it was 109%. Moreover, the growth is 97.2% with CAKI-1 renal, 115% in the test on A498 renal, 107% in the test with HL-60(TB) leukemia and 114% with CCRF-CEM leukemia.

Take `O=C/C=C/c1ccco1`: the growth was 108% in the test on SK-MEL-2 melanoma; 100% in the test with EKVX NSCLC; 101% with SN12C renal; 88.9% with UO-31 renal; 97.7% in the test with TK-10 renal; 109% in the test with ACHN renal. The growth is 95.6% with CAKI-1 renal, 96.9% in the test on A498 renal, 88.2% with HL-60(TB) leukemia and 100% in the test with CCRF-CEM leukemia.

`Nc1ccc2c(c1)Cc1cc(N)ccc1-2`: the growth was 89.9% with SK-MEL-2 melanoma; 61.2% in the test on EKVX NSCLC; 90.5% in the test on SN12C renal; 62.6% in the test with UO-31 renal; 106% in the test on TK-10 renal; 97% with ACHN renal. Also, the growth was 86.4% with CAKI-1 renal, 84.9% with A498 renal, 100% in the test with HL-60(TB) leukemia and 60.1% in the test with CCRF-CEM leukemia.

Turning to `CC[C@H](C)[C@H](NC(=O)[C@H]1CCCCN1C)C(=O)N(C)[C@H](C[C@@H](OC(C)=O)c1nc(C(=O)NC23C4C5C2C2C3C4C52C(=O)OC)cs1)C(C)C` (stereo not given in full), the growth with SK-MEL-2 melanoma is 39.7%; in the test with EKVX NSCLC, 36.2%; in the test with SN12C renal it was 32.5%; in the test with UO-31 renal it was 33.4%; in the test with TK-10 renal, 36.7%; in the test with ACHN renal, 16.2%. In addition, the growth in the test with CAKI-1 renal is 28.9%; with A498 renal, 3.94% (active); with HL-60(TB) leukemia, -32.8% (active); in the test on CCRF-CEM leukemia, 6.99% (active).

On to `Cc1ccc(N2CCN(CCC#N)CC2)cc1`, for which the growth with SK-MEL-2 melanoma is 110%; with EKVX NSCLC it was 95.5%; in the test on SN12C renal it was 96%; in the test on UO-31 renal it was 82.6%; with TK-10 renal, 89.5%; with ACHN renal it was 101%. In addition, the growth in the test with CAKI-1 renal is 87.1%; in the test on A498 renal it was 137%; in the test with HL-60(TB) leukemia it was 87%; in the test on CCRF-CEM leukemia, 92%.

`C[C@]12CCC3[C@@H](C[C@@H]4SC(Nc5ccccc5)=N[C@@]45CC(=O)CC[C@]35C)[C@@H]1CCC2=O` (stereo not given in full): the growth in the test on SK-MEL-2 melanoma is 6.9% (active); in the test with EKVX NSCLC it was 49.4%; with SN12C renal, -8.78% (active); in the test on UO-31 renal it was -89% (active); in the test with TK-10 renal, -4.55% (active); in the test with ACHN renal it was -62.4% (active). In addition, the growth with CAKI-1 renal was -45.6% (active); in the test on A498 renal, 63.7%; in the test with HL-60(TB) leukemia it was 6.25% (active); in the test with CCRF-CEM leukemia, 3.23% (active).

`C[C@@]12CCCc3coc(c31)C(=O)c1cc3c(cc12)C(=O)C1=C(NCCS1(=O)=O)C3=O`: the growth with SK-MEL-2 melanoma is -41.3% (active); with EKVX NSCLC, 11.1%; in the test on SN12C renal, -79.3% (active); with UO-31 renal it was 35.7%; in the test with TK-10 renal, 28.2%; with ACHN renal it was 30.6%. The growth was 10.5% in the test on CAKI-1 renal, 35.3% in the test with A498 renal, -45% (active) with HL-60(TB) leukemia and -28.7% (active) with CCRF-CEM leukemia.

In the case of `O=C(O)C(F)F`, the growth was 120% in the test on SK-MEL-2 melanoma; 101% in the test on EKVX NSCLC; 104% with SN12C renal; 94.9% in the test with UO-31 renal; 97.7% with TK-10 renal; 116% in the test with ACHN renal. Moreover, the growth is 102% in the test on CAKI-1 renal, 84.4% with A498 renal, 96% in the test on HL-60(TB) leukemia and 110% in the test on CCRF-CEM leukemia.

Take `N#CC(NC(=O)CCl)=C(Cl)Cl`: the growth with SK-MEL-2 melanoma is 51.5%; with EKVX NSCLC it was -45.3% (active); with SN12C renal, 29%; in the test with UO-31 renal, -40% (active); with TK-10 renal, -13.1% (active); with ACHN renal, -88.7% (active). Besides, the growth in the test on CAKI-1 renal is -99.4% (active); in the test with A498 renal, 63.4%; with HL-60(TB) leukemia it was -58.3% (active); in the test with CCRF-CEM leukemia, -21.9% (active).
